As a reminder, the Inhibition is the percentage by which the read-out fell short of the control. Read a high Inhibition as strong suppression.

The subject of this assay is HepG2. As to the kind of experiment: GSK_TCMDC: Percent inhibition of human HepG2 cell line. Test compounds present at 10uM. The format is functional.
Compound `O=C(Nc1ccc(C(F)(F)F)cc1)c1ccc(NCCCN2CCCCCC2)c([N+](=O)[O-])c1` displayed an Inhibition of 42%. In the case of `COc1ccc(Nc2nc(NC3CCN(C)CC3)cc(-c3ccc(OC)cc3)n2)cc1`, the Inhibition was determined as 62%. The same measure for `Cc1nc2nc(N)nc(N)c2c(C)c1Cc1ccccc1Cl.Cl`: 63%. `CCNc1cc(C(=O)N[C@@H](Cc2ccccc2)[C@H](O)CNC(CC)c2cccc(Cl)c2)cc(N2CCCCS2(=O)=O)c1.Cl` (some centres not stated) had an Inhibition of 12%. The same measure for `CC1CC(NCCCNc2cc(=O)c3ccccc3[nH]2)c2c(Cl)c(Cl)cc(Cl)c21` (configuration not stated): 6%.

`CN1CCN(CCCN(Cc2cccc(-c3cccc(CNCc4ccc5c(c4)OCO5)c3)c2)C(=O)CCC2CCCC2)CC1.O=C(O)C(F)(F)F` showed an Inhibition of 85%. `Cl.N=C(N)NN=Cc1ccc2c(ccc3ccccc32)c1`: the Inhibition was found to be 9%.

In the case of `Oc1ccc(Cl)cc1Nc1nc(C(F)(F)F)nc2ccccc12`, the Inhibition came to 16%. Take `CCN1CCN(C(=O)NC(C(=O)N2CCCC(COc3ccc(Cc4ccccc4)cc3)C2)c2cccs2)C(=O)C1=O` (configuration not stated): the Inhibition was 12%. Regarding `CCNC(=O)Nc1ccc(-c2cnc(N)c(-c3nc4ccc(OC)cc4[nH]3)c2)cc1`, the Inhibition stood at 51%. Next, `O=C(O)C1Cc2c([nH]c3ccccc23)C(c2ccc(Cl)cc2Cl)N1` (configuration not stated): 7%. In turn, `CC(C)COc1ccc(Cl)cc1Cc1nc(-c2nc3ccc(N4CCN(C)CC4)nc3[nH]2)cs1.Cl` registered an Inhibition of 29%.

The values above are taken from ChEMBL document CHEMBL1157539, “Thousands of chemical starting points for antimalarial lead identification” (Nature, 2010).
